ST2 inh: inhibitors of human ST2 (IL1RL1) binding to IL-33, primary screen, biochemical, AlphaLISA | AlphaLISA ST2-Fc/biotin-IL-33 interaction, 1 h | inhibition, % for hits at 17 µM | hit rate 2.3% among 78,000 | Interleukin-1 receptor-like 1 (Homo sapiens), Q01638; in the data active means inhibition above about 30%
Target sequence (Q01638 whole entry, looked up): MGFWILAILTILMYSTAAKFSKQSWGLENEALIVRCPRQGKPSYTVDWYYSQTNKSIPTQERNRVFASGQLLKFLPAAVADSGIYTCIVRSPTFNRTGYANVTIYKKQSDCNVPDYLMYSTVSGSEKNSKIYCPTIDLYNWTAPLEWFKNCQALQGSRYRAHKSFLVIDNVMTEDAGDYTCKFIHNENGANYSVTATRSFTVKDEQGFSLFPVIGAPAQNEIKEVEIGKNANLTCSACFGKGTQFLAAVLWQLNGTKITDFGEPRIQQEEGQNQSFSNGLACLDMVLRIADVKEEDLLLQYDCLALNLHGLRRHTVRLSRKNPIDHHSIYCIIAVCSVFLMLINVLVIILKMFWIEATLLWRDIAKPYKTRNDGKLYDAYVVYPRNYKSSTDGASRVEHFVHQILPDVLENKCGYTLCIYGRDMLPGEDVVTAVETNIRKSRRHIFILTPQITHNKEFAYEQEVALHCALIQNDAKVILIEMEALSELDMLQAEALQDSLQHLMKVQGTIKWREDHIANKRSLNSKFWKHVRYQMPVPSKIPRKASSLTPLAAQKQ
Hits are given with their value. Shown is part of a subset that was picked to be rich in hits.

Screening CCC(CC)c1cc([C@H]2CN3CC[C@H]2C[C@@H]3CNC(=O)c2ccccc2)nc(-c2ccncc2)n1 returned ST2 inh inactive.
For CN(N=O)c1ccc(O)c(O)c1 the results were ST2 inh 69.0%.
For CCC/C=C/c1cccc(N2CCNCC2)n1 the results were ST2 inh inactive.
`CCOc1ccc(NC(=O)CN2C(=O)C(C)N=C(c3ccccc3)c3ccccc32)cc1` (stereo not given) gave ST2 inh inactive.
OCCN1CCN(Cc2ccc(Cl)c(Cl)c2)CC1 was read as ST2 inh inactive.
CC(C)NC(=O)CN1CCCN(Cc2ccccc2Cl)S1(=O)=O was read as ST2 inh inactive.
For COc1ccc(S(=O)(=O)NC[C@H]2C[C@@H]3CCN2C[C@@H]3CN(C)CCc2ccccn2)cc1 the results were ST2 inh inactive.
COc1ccc(/C=C/c2nc3ccccc3c(=O)n2-c2ccccc2OC)cc1 was read as ST2 inh 32.0%.
`COc1ccc(-n2c(/C=C/c3ccccc3)nc3ccccc3c2=O)cc1OC` gave ST2 inh inactive.
Screening O=C(C1CC1)N1CCc2cc(S(=O)(=O)N3CC4CC(C3)c3cccc(=O)n3C4)ccc21 (stereo not given) returned ST2 inh inactive.
`O=[N+]([O-])c1ccccc1CN1CCN(c2ccc(Cl)cc2)CC1` gave ST2 inh inactive.
Screening O=[N+]([O-])c1cccc(CN2CCN(c3ccc(Cl)cc3)CC2)c1 returned ST2 inh 47.0%.
For O=c1c2ccccc2nc(-c2ccccc2)n1-c1ccccc1 the results were ST2 inh inactive.
CC(C)Oc1cccc(C(=O)C2CCCN(CC(=O)NC3CC3)C2)c1 (stereo not given) was read as ST2 inh inactive.
CN1CCN(Cc2ccc3c(c2)OCCO3)CC1 was read as ST2 inh inactive.
For O=c1c2ccccc2nc(-c2ccccc2Cl)n1-c1ccccc1O the results were ST2 inh inactive.
For O=C(O)c1cccc2c1NC(C(=O)O)C1CC(Sc3ccccc3[N+](=O)[O-])C(Cl)C21 (stereo not given) the results were ST2 inh 96.0%.
`Fc1ccc(N2CCN(Cc3ccc(F)c(Br)c3)CC2)cc1` gave ST2 inh inactive.
C/C=C(\C)C(=O)OC1C(C)OC(OC2C(C)OC(OC3CCC4(C)C(=CCC5C4CCC4(C)C(C(C)OC6OC(COC7OC(CO)C(O)C(O)C7O)C(O)C(O)C6O)CCC54O)C3)CC2OC)C(O)C1OC (stereo not given) was read as ST2 inh inactive.
`CSCC(=O)N1C[C@@H]2C[C@H](C1)c1ccc(-c3cccc(C(F)(F)F)c3)c(=O)n1C2` gave ST2 inh inactive.
`COc1ccc(C(=O)NC[C@H]2C[C@@H]3CCN2C[C@@H]3c2cc(-c3ccc4ccccc4c3)nn2C)cc1` gave ST2 inh inactive.
Screening C[C@@H]1O[C@@H](O[C@@H]2C=C3CC[C@@H]4C(CC[C@]5(C)[C@@H](c6ccc(=O)oc6)CC[C@]45O)[C@@]3(C)CC2)[C@H](O)[C@H](O)[C@H]1O (stereo not given in full) returned ST2 inh inactive.
`O=C1NC(=O)C(=Cc2cn(CCOc3ccc4c(c3)OCO4)c3ccccc23)C(=O)N1` gave ST2 inh 35.0%.
`COc1ccc(Cl)cc1NC(=O)CN1C(=O)C(C)N=C(c2ccccc2)c2ccccc21` (stereo not given) gave ST2 inh inactive.
Screening O=[N+]([O-])c1cccc(CN2CC=C(c3ccc(F)cc3)CC2)c1 returned ST2 inh 35.0%.
`O=[N+]([O-])c1cc(Cl)ccc1N1CCN(Cc2ccccc2)CC1` gave ST2 inh 31.0%.
For Cc1cccnc1CC(C)NC1Cc2ccccc2C1 (stereo not given) the results were ST2 inh inactive.
`Cc1cccc(N2CCN(Cc3ccccc3Cl)CC2)c1C` gave ST2 inh inactive.
For COc1ccc(-c2ccc(=O)n3c2[C@@H]2C[C@@H](CN(C(=O)c4ccc(C#N)cc4)C2)C3)cc1 the results were ST2 inh inactive.
Cc1ccccc1CN1CCN(c2cccc(Cl)c2)CC1 was read as ST2 inh inactive.
`CC[C@H]1CN2CC[C@H]1C[C@@H]2CNC(=S)NC1CC1` gave ST2 inh inactive.
CCOC(=O)c1c(C)n(Cc2ccccc2)c2c1cc(O)c1ccccc12 was read as ST2 inh inactive.
For O=c1cccc2n1C[C@H]1C[C@@H]2CN(Cc2cn[nH]c2-c2ccc(F)cc2)C1 the results were ST2 inh inactive.
`CN1CCN(Cc2ccc(F)c(Br)c2)CC1` gave ST2 inh inactive.
For COc1ccc2cc(C(=O)C3CCCN(C4CCOCC4)C3)ccc2c1 (stereo not given) the results were ST2 inh inactive.
`CC[C@H]1CN2CC[C@H]1C[C@@H]2CNC(=O)Nc1cccc(SC)c1` gave ST2 inh inactive.
`CC(c1c(O)c2ccccc2oc1=O)c1c(O)c2ccccc2oc1=O` gave ST2 inh 36.0%.
Screening CC(C)(C)c1ccc(OCCNc2ccc([N+](=O)[O-])c3cccnc23)cc1 returned ST2 inh 55.0%.
For Cc1ccsc1CN1CCN(C)CC1 the results were ST2 inh inactive.
Screening Cc1cccc(CN2CCN(Cc3ccccc3C)CC2)c1 returned ST2 inh inactive.
O=C(O)C1Nc2c(F)cccc2C2C(Cl)C(Sc3ccccc3[N+](=O)[O-])CC12 (stereo not given) was read as ST2 inh 34.0%.
`O=[N+]([O-])c1ccc(CN2CCN(c3ccc(Cl)cc3)CC2)cc1` gave ST2 inh inactive.
NC(N)=NOCC[C@H](N)C(=O)O was read as ST2 inh inactive.
`Cc1ccccc1N1CCN(Cc2ccc(Cl)cc2)CC1` gave ST2 inh inactive.
Screening C=C[C@H]1[C@H](O[C@@H]2O[C@H](CO)[C@@H](O)[C@H](O)[C@H]2O)OC=C2C(=O)OCC[C@H]21 returned ST2 inh inactive.
Screening CC(Cc1ccccn1)N(C)Cc1cc2c(cc1Cl)OCO2 (stereo not given) returned ST2 inh inactive.
